Data on seven compounds can be found in PubChem BioAssay (Tox21).

Values without a mark were called inactive. Results filed as inconclusive are left out. The source made the active and inactive calls. Unless noted, calls come from the whole dose curve.

Test [1] can be described thus: Nuclear factor erythroid 2-related factor 2/antioxidant responsive element (Nrf2/ARE) small molecule agonists: qHTS cell viability counter screen in human keratinocytes (AID 1919968; active = well fitted curve in the direction sought with a large enough effect in the repeat runs; an effect the other way counts as inactive or inconclusive; note: nearly all actives have a fitted effect of over 55% in size; note: potency is the fitted concentration of half-maximal effect). Put shortly:
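After a 5 h attachment period, ARE-reporter keratinocytes were dosed with compounds in DMSO and then cultured 23 h at 37 C. Cell viability came from CellTiter-Fluor signal read after a further 1 h.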
(qHTS replaces the single test concentration by a dilution series.)

Test [2] addresses Gonadotropin-releasing hormone receptor (Homo sapiens) (UniProt P30968). As to the kind of experiment: Human gonadotropin-releasing hormone receptor (GnRHR) small molecule agonists, calcium flux assay in GnRHR-HEK293 cells (AID 1920063). Note: nearly all actives have a fitted effect of over 35% in size. The method, boiled down: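 We seeded human GnRHR-expressing HEK293 cells for 18 hours, loaded them with calcium dye for an hour at 37 C, added test compounds, and recorded fluorescence intensity kinetically for three minutes.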

Test [3] deals with KiSS-1 receptor (Homo sapiens) (UniProt Q969F8). As to the kind of experiment: Human kisspeptin (KISS1R) small molecule agonists, calcium flux assay in KISS1R-HEK293 cells (AID 1920064; active = well fitted curve in the direction sought with a large enough effect in the repeat runs; an effect the other way counts as inactive or inconclusive). Put shortly: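 Kinetic calcium assay, 1 s sampling over 3 min at Ex/Em 480/540, in HEK293 cells engineered with human KISS1R; compounds delivered in DMSO after 1 h dye loading.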
Sequence of KiSS-1 receptor (Homo sapiens) (Q969F8 whole entry, looked up): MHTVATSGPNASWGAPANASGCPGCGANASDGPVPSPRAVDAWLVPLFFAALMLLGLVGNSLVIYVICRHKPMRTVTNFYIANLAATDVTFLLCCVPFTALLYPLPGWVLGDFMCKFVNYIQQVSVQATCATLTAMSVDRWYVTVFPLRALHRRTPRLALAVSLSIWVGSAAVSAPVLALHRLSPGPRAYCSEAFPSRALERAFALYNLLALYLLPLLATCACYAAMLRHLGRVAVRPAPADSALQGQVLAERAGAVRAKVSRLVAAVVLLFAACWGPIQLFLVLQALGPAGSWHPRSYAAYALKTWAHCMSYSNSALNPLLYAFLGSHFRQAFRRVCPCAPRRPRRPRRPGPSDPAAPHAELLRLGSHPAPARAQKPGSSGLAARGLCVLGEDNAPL
For orientation: A change in cytosolic calcium serves as a functional read-out for many receptors and channels.

The nature of test [4]: G protein-coupled receptor (GPCR) small molecule agonists, calcium flux assay: HEK293 wild type cell line counter screen (AID 1920065). The method, boiled down: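 Calcium-sensitive dye, loaded 1 h at 37 C into cells cultured 18 h, reports compound-evoked calcium release as fluorescence (Ex/Em 480/540), measured over 3 min. Agonist mode; 15-point titrations, triplicate.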
Test [5] is described as follows: p53 small molecule agonists, cell-based qHTS assay with rat liver microsomes (AID 1963578). Put shortly: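 With rat liver microsomes and NADPH present (0.5 mg/mL final each), p53RE-bla cells are treated with compound for 16 h at 37 C. LiveBLAzer detection mixture is then applied for 2 h at room temperature in the dark.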
A short description of test [6]: p53 small molecule agonists, cell-based qHTS assay with human liver microsomes: qHTS cell viability counter screen (AID 1963579). Note: nearly all actives have a fitted effect of over 45% in size. Note: potency is the fitted concentration of half-maximal effect. Put shortly: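 In this multiplexed counter screen, the reporter plates were subsequently treated with CellTiter-Glo so that cell viability, reflected by luminescence, could be recorded for p53RE-bla cells dosed 16 h with compounds under microsomal activation (HLM and NADPH).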

A short description of test [7]: p53 small molecule agonists, cell-based qHTS assay with rat liver microsomes: qHTS cell viability counter screen (AID 1963580). Note: nearly all actives have a fitted effect of over 45% in size. Note: potency is the fitted concentration of half-maximal effect. Put shortly:
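p53RE-bla HCT-116 cells (4,000/well) rested 5 h at 37 C, then given Tox21 compounds in DMSO with rat liver microsomes (0.5 mg/mL final) plus NADPH (0.5 mg/mL final) for 16 h at 37 C. Viability read by CellTiter-Glo luminescence after 30 min at room temperature.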

A short description of test [8]: p53 small molecule agonists, cell-based qHTS assay: qHTS cell viability counter screen (AID 1963581). Note: nearly all actives have a fitted effect of over 45% in size. Put shortly:
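Following 5 h attachment, HCT-116 p53RE-bla cells took up compound for 16 h at 37 C; the reporter was read with B/G FRET substrate (2 h RT), and viability then via CellTiter-Glo ATP luminescence.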

Test [9] concerns the target 5-hydroxytryptamine receptor 2A (Homo sapiens) (UniProt P28223). As to the kind of experiment: 5-hydroxytryptamine receptor 2A (HTR2A) small molecule antagonists, cell-based qHTS assay (AID 1963586). Note: nearly all actives have a fitted effect of over 45% in size. Put shortly:
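Antagonist-mode intracellular calcium assay: DOI (4 nM) added after 5 min compound pre-incubation at room temperature to dye-loaded HTR2A-CHO cells. Fluorescence followed for 3 min, sampled every second.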

The target is the same in test [10]. As to the kind of experiment: 5-hydroxytryptamine receptor 2A (HTR2A) small molecule agonists, cell-based qHTS assay (AID 1963587). Note: nearly all actives have a fitted effect of over 30% in size. Put shortly: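 HTR2A-CHO cells, plated 18 h at 37 C/5% CO2, dye-loaded 1 h at 37 C; compounds in DMSO added by pin tool (agonist mode). Intracellular calcium flux read as kinetic fluorescence on FDSS over 2 min at 1 s intervals.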

The target of test [11] is Muscarinic acetylcholine receptor M1 (Homo sapiens) (UniProt P11229). As to the kind of experiment: Cholinergic receptor muscarinic 1 (CHRM1) small molecule antagonists, cell-based qHTS assay (AID 1963588). Note: nearly all actives have a fitted effect of over 40% in size. Note: potency is the fitted concentration of half-maximal effect. The method, boiled down: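 CHRM1-CHO calcium-flux assay, antagonist mode. Cells were seeded 18 h, dye-loaded 1 h at 37 C and given compound for 5 min at RT, then acetylcholine was added at 50nM. FDSS fluorescence was read 3 min; 15 concentrations, three runs.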
Sequence of Muscarinic acetylcholine receptor M1 (Homo sapiens) (P11229 whole entry, looked up): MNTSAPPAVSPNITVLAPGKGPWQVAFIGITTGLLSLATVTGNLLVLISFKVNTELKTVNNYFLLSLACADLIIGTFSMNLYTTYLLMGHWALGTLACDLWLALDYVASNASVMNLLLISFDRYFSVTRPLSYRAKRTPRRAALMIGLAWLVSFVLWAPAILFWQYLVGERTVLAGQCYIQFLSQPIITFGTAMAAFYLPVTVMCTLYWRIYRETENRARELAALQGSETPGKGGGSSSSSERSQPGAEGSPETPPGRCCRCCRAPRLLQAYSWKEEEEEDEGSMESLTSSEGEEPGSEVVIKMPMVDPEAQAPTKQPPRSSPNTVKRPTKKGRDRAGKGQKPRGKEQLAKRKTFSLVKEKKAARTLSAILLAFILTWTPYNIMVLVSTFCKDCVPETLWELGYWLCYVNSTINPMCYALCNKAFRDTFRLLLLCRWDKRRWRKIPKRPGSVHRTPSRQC

For test [12] the target is unchanged. As to the kind of experiment: Cholinergic receptor muscarinic 1 (CHRM1) small molecule agonists, cell-based qHTS assay (AID 1963589). Note: nearly all actives have a fitted effect of over 35% in size. Put shortly:
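Measures agonist-induced intracellular calcium rise. Stable human CHRM1 CHO line, 1 h dye load at 37 C, compounds from DMSO, kinetic fluorescence read.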

Test [13] in a line: cAMP Responsive Elements (CRE) small molecule antagonists, cell-based qHTS assay (AID 1963591; active = well fitted inhibition curve with a large enough effect in the signal ratio in the repeat runs, not every such curve was filed as active; the % refers to the signal ratio). Put shortly:
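HEK293T cells carrying a CRE-driven beta-lactamase reporter receive compound and NKH477 (0.25 uM final) for 3 h. Fluorescence from LiveBLAzer B/G FRET substrate is read after 2 h at room temperature.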

Test [14] deals with Beta-2 adrenergic receptor (Homo sapiens) (UniProt P07550). As to the kind of experiment: Adrenergic beta2 receptor (ADRB2) small molecule antagonists, cell-based qHTS assay (AID 1963592). Note: series mostly up to about 92 µM; nearly all actives have a fitted effect of over 50% in size. The method, boiled down: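 Cells (CHO, stable ADRB2 overexpression) incubated 18-20hr at 37C; compounds added from DMSO; agonist mix (1nM isoproterenol, 100uM IBMX, 25uM Ro-20-1724) added; 0.5hr RT; d2-cAMP and anti-cAMP-cryptate added; 1hr RT; 665/615 nm read.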
Sequence of Beta-2 adrenergic receptor (Homo sapiens) (P07550 whole entry, looked up): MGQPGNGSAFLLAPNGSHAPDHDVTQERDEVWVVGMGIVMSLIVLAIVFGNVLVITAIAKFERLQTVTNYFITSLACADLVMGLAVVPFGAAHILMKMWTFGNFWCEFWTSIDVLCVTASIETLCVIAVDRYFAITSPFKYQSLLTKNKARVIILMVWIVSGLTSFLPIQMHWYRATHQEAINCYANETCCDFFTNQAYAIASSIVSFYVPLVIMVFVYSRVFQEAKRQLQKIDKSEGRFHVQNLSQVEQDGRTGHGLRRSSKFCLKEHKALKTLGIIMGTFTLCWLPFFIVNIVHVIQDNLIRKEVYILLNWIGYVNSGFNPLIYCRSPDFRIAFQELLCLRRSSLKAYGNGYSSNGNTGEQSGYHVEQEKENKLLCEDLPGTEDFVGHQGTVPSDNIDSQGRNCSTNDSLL

The target is the same in test [15]. Description: Adrenergic beta2 receptor (ADRB2) small molecule agonists, cell-based qHTS assay (AID 1963593).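 Note: CHO cells stably overexpressing human ADRB2.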 Put shortly:
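CHO cells stably over-expressing ADRB2 were plated overnight at 37C, then dosed with compounds plus a stimulation mix containing 100uM IBMX and 25uM Ro-20-1724 for 0.5hr at room temperature. cAMP was measured by HTRF competition, 1hr.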

Test [16] deals with D(2) dopamine receptor (Homo sapiens) (UniProt P14416). Description: Dopamine D2 receptor (DRD2) small molecule antagonists, cell-based qHTS assay (AID 1963595; active = well fitted inhibition curve with a large enough effect in the signal ratio in the repeat runs, with a control signal flat; the % refers to the signal ratio; note: potency is the fitted concentration of half-maximal effect). Put shortly:
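HEK293 cells stably expressing DRD2, preincubated with 0.1 mM Ro20-1724 and compounds 10 min, were stimulated with 200 nM NKH477 plus 12 nM quinpirole for 30 min at room temperature; cAMP measured by HTRF (665/620 nm).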

Test [17] in a line: p53 small molecule agonists, cell-based qHTS assay (AID 1963582; active = well fitted activation curve with a large enough effect in the signal ratio in the repeat runs, not every such curve was filed as active; the % refers to the signal ratio). Put shortly:
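In this cell-based concentration-response screen, a p53 response element drives beta-lactamase; cells received DMSO-borne compounds after 5 h culture and were incubated a further 16 h before FRET substrate development.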

Test [18] in a line: cAMP Responsive Elements (CRE) small molecule agonists, cell-based qHTS assay (AID 1963590). The method, boiled down: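 A CRE-responsive beta-lactamase reporter in HEK 293T cells was used. Treatment ran 3 h at 37 C; detection used LiveBLAzer B/G FRET substrate for 2 h at room temperature.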
Test [19] addresses D(2) dopamine receptor (Homo sapiens) (UniProt P14416). As to the kind of experiment: Dopamine D2 receptor (DRD2) small molecule agonists, cell-based qHTS assay (AID 1963594). Note: nearly all actives have a fitted effect of over 35% in size. Put shortly: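 HEK293 cells stably expressing DRD2 were cultured 24 h at 37 C, then given Ro20-1724 (0.1 mM final) and compounds for 10 min at room temperature. NKH477 (200nM) was then added for 30 min. cAMP was read by HTRF.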

The nature of test [20]: p53 small molecule agonists, cell-based qHTS assay with human liver microsomes (AID 1963577).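 Note: p53 response element beta-lactamase reporter cells with liver microsomes plus NADPH.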 Put shortly:
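16 h, 37 C exposure of p53RE-bla cells to compounds with human liver microsomes and NADPH (0.5 mg/mL final each); detection via LiveBLAzer mixture, 2 h dark at room temperature.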

Sequence of Gonadotropin-releasing hormone receptor (Homo sapiens) (P30968 whole entry, looked up): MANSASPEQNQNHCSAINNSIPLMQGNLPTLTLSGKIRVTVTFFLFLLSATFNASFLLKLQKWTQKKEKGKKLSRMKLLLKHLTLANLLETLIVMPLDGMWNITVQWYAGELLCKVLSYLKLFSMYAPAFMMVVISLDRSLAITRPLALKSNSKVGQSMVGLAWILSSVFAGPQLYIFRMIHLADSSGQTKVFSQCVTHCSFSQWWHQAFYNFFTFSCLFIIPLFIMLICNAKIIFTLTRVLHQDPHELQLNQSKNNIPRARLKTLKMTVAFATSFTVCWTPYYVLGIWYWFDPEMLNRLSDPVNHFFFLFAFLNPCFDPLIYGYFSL
Sequence of 5-hydroxytryptamine receptor 2A (Homo sapiens) (P28223 whole entry, looked up): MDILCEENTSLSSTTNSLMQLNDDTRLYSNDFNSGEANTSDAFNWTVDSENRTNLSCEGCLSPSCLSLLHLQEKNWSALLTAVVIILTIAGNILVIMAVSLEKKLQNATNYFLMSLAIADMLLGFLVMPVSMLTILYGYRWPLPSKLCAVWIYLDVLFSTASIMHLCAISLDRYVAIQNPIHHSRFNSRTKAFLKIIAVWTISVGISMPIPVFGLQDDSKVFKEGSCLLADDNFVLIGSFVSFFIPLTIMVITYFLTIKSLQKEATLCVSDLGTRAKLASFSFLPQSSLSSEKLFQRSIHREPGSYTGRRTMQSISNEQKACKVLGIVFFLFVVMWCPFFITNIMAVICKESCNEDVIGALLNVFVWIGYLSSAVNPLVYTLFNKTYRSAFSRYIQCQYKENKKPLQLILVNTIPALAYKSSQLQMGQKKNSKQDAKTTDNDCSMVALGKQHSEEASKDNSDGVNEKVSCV
Sequence of D(2) dopamine receptor (Homo sapiens) (P14416 whole entry, looked up): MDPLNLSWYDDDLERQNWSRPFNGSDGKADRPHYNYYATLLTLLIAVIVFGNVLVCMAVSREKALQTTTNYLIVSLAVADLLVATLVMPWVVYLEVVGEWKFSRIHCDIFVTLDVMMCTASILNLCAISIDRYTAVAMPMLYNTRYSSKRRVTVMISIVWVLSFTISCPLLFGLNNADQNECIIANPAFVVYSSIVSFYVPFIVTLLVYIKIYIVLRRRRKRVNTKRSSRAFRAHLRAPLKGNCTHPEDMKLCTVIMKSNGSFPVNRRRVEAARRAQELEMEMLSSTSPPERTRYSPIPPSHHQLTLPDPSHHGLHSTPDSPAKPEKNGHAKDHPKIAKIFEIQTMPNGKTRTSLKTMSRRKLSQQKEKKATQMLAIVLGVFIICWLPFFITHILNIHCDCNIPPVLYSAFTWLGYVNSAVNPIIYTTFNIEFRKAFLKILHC

`Cc1cc(-c2ccc(N=Nc3cc(S(=O)(=O)O)c4ccccc4c3N)c(C)c2)ccc1N=Nc1cc(S(=O)(=O)O)c2ccccc2c1N`: the Potency result in test [1], in [2], in test [3], in test [4], in test [5] and in test [6] was “inactive” in each case. Also, the Potency entry in test [7], in test [8], in test [9], in [10], in test [12] and in test [13] was “inactive” throughout. Also, the Potency entry in test [14], in test [15] and in [16] was “inactive” throughout. Moreover, in test [11], the Potency was 7.52 µM (active).
For `CC(=O)CCc1ccc(OC(C)=O)cc1`, the Potency result in [1], in test [2], in [3], in test [4], in test [5] and in [6] was “inactive” throughout. Besides, the Potency result in test [7], in [8], in test [17], in [9], in test [12] and in [18] was “inactive” each time. The Potency entry in test [19] and in test [16] was “inactive” in each case.
For `COc1cc(C(=O)NC2CCN(C)CC2)ccc1Nc1ncc2c(n1)N(C1CCCC1)CC(F)(F)C(=O)N2C`, the Potency was 28.1 µM (active) in [1], 16.7 µM (active) in test [6], 37.4 µM (active) in [7] and 49.9 µM (active) in test [16]. Moreover, the Potency result in test [2], in [3], in test [4], in [5], in test [9] and in [10] was “inactive” each time. Also, the Potency entry in [14], in [15] and in [19] was “inactive” each time.
Take `CC(C)NCC(O)COc1ccc(CCOCC2CC2)cc1` (configuration not stated): the Potency result in test [1], in test [2], in test [3], in [4], in test [6] and in [7] was “inactive” in each case. Further, the Potency result in test [8], in test [17], in test [10], in [11], in [12] and in test [18] was “inactive” each time. For the same compound, the Potency entry in [16] was “inactive”.
For the compound `O=C(c1ccc(O)cc1)c1ccc(O)c(O)c1O`, the Potency entry in test [1], in test [2], in test [3], in [4], in test [5] and in [6] was “inactive” each time. The Potency result in test [7], in test [8], in test [17], in [11] and in test [12] was “inactive” each time.
Consider `c1ccc(-c2nc3ccccc3[nH]2)cc1`, for which the Potency entry in test [1], in test [2], in [3], in [4], in [20] and in [6] was “inactive” in each case. In addition, the Potency entry in test [17], in test [9], in [10], in test [11], in [12] and in test [18] was “inactive” throughout. The Potency result in test [13], in [14], in test [19] and in test [16] was “inactive” in each case.
For `NO`, the Potency result in [1], in test [2], in [3], in test [4], in [5] and in test [6] was “inactive” in each case. The Potency entry in [7], in test [8], in test [17], in test [9], in [10] and in test [11] was “inactive” in each case. Further, the Potency entry in test [12], in test [18], in test [13], in test [14], in test [15] and in test [19] was “inactive” each time. Also, the Potency result in test [16] is “inactive”.
